From PubChem BioAssay (Tox21)
Values joined by “and” are separate entries in the source; they are usually repeats but may differ in a detail not shown here. Identical values can stand only once. Unmarked numbers belong to inactive results. Inconclusive results are not listed. Where a call stands in place of a potency, no number is given. Active and inactive are the calls of the source. Unless noted, calls come from the whole dose curve; as a rule, active = well fitted curve in the direction sought with a large enough effect in the repeat runs; inconclusive = weak or mixed curves; inactive = no such curve, though single readings can be large; an effect the other way counts as inactive or inconclusive.

Key:
[1] = qHTS assay for small molecule agonists of the p53 signaling pathway - cell viability (AID 651633; calls by dose curve; note: potency is the fitted concentration of half-maximal effect; nearly all actives have a fitted effect of over 30% in size)
Procedure, shortened: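 p53RE-bla cells were treated with compound for 16 hours at 37 C. Cytotoxicity was then measured as CellTiter-Glo luminescence after 30 min at room temperature.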

[2] = qHTS assay for small molecules that induce genotoxicity in human embryonic kidney cells expressing luciferase-tagged ATAD5 - cell viability (AID 651634; calls by dose curve; note: nearly all actives have a fitted effect of over 25% in size; note: potency is the fitted concentration of half-maximal effect)
Procedure, shortened: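 Cells (HEK293T, luciferase-tagged ATAD5) are seeded at 2,000 per well, dosed with compound or DMSO vehicle, and incubated 15.5 hr at 37C and 5% CO2. CellTiter-Fluor is added for 30 min before fluorescence is measured.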

[3] = qHTS assay for small molecule disruptors of the mitochondrial membrane potential - cell viability (AID 720634; calls by dose curve;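 note: human HepG2 liver cancer cells; series mostly up to about 83 µM; nearly all actives have a fitted effect of over 20% in size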)
Procedure, shortened: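 Cytotoxicity was measured by ATP quantitation in HepG2 wells that had first been treated with compound for 1 hr and stained with m-MPI dye; CellTiter-Glo incubation was 30 min at room temperature.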

[4] = qHTS assay for small molecule disruptors of the mitochondrial membrane potential (AID 720635); note: potency is the fitted concentration of half-maximal effect
Procedure, shortened: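 HepG2 cells exposed to compound 1 hr at 37C, then Mito-MPS dye 30 min. Ratio read of aggregate (540/590 nm) versus monomer (490/535 nm) fluorescence.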

[5] = qHTS assay to test for compound auto fluorescence at 590 nm (red) in HepG2 cells (AID 720674)
Procedure, shortened: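 Fluorescence at 590 nm emission following 540 nm excitation was recorded from HepG2 wells one hour after compound transfer, with DMSO-only wells as vehicle and Rose Bengal sodium equivalency as the scale.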

[6] = qHTS assay to test for compound auto fluorescence at 460 nm (blue) in HEK293 cells (AID 720678)
Procedure, shortened: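 HEK293, 2,000 cells/well, 10% dialyzed FBS; attach 4-5 hr 37C; pin compound or DMSO; o/n 37C/5% CO2; fluorescence 405/460 nm; triamterene-equivalent units.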

[7] = qHTS assay for small molecules that induce genotoxicity in human embryonic kidney cells expressing luciferase-tagged ATAD5 (AID 651632); note: nearly all actives have a fitted effect of over 15% in size; note: potency is the fitted concentration of half-maximal effect
Procedure, shortened: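 Cells were seeded at 2,000 per well, dosed with compound, and incubated 16 hr at 37C in 5% CO2. Luciferase activity was then quantified after a 30 min room-temperature incubation with Amplite.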

[8] = qHTS assay to test for compound auto fluorescence at 590 nm (red) in HEK293 cells (AID 720679)
Procedure, shortened: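 Intensity at 540nm excitation and 590nm emission is reported as Rose Bengal sodium-equivalent autofluorescence. Measurements followed overnight exposure (37C, 5% CO2) of HEK293 cells, 2,000 per well, to 23 nL compound.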

[9] = qHTS assay to test for compound auto fluorescence at 535 nm (green) in HepG2 cells (AID 720675)

## C[C@H]1O[C@@H](O[C@H]2[C@@H](O)C[C@H](O[C@H]3[C@@H](O)C[C@H](O[C@H]4CC[C@@]5(C)[C@H](CC[C@@H]6[C@@H]5C[C@@H](O)[C@]5(C)[C@@H](C7=CC(=O)OC7)CC[C@]65O)C4)O[C@@H]3C)O[C@@H]2C)C[C@H](O)[C@@H]1O
[1]
  Potency: 94.4 nM (active) and 13.7 nM (active) and 30.3 nM (active)
[2]
  Potency: 168 nM (active) and 48.6 nM (active) and 42.8 nM (active)
[3]
  Potency: inactive
[4]
  Potency: 298 nM (active) and 1.37 µM (active) and 604 nM (active)
[5]
  Potency: inactive
[6]
  Potency: inactive

## C=C(c1ccc(C(=O)O)cc1)c1cc2c(cc1C)C(C)(C)CCC2(C)C
[7]
  Potency: inactive
[3]
  Potency: inactive
[4]
  Potency: 9.44 µM (active) and 21.7 µM (active)
[5]
  Potency: inactive
[6]
  Potency: inactive
[8]
  Potency: inactive

## CN(C)CCCN1c2ccccc2CCc2ccccc21
[2]
  Potency: inactive
[3]
  Potency: inactive
[5]
  Potency: inactive
[9]
  Potency: inactive
[6]
  Potency: inactive

## O=C1Nc2ccc(Cl)cc2[C@@](C#CC2CC2)(C(F)(F)F)O1
[7]
  Potency: inactive
[4]
  Potency: 4.73 µM (active)
[5]
  Potency: inactive
[9]
  Potency: inactive
[6]
  Potency: inactive
[8]
  Potency: inactive

## Cc1cc2c(C(C)C)c(O)c(O)c(C=O)c2c(O)c1-c1c(C)cc2c(C(C)C)c(O)c(O)c(C=O)c2c1O
[1]
  Potency: 8.41 µM (active)
[2]
  Potency: 13.3 µM (active)
[3]
  Potency: inactive
[4]
  Potency: 11.9 µM (active)
[5]
  Potency: inactive
[9]
  Potency: inactive
[6]
  Potency: inactive
[8]
  Potency: inactive

## CCCCOc1ccc(C(=O)CCN2CCCCC2)cc1
[2]
  Potency: inactive
[3]
  Potency: inactive
[4]
  Potency: inactive
[5]
  fluorescence, relative to Rose Bengal: 0.0479% [at 18.6 µM]
[6]
  fluorescence, % of triamterene: 0.101% [at 18.6 µM]

## CSc1ccc2c(c1)N(CCC1CCCCN1C)c1ccccc1S2 (stereo not given)
[7]
  Potency: inactive
[2]
  Potency: 29.8 µM (active) and 68.3 µM (active)
[5]
  Potency: inactive
[9]
  Potency: inactive
[6]
  Potency: inactive
[8]
  Potency: inactive

## CN1[C@@H]2CC[C@@H]1CC(OC(=O)C(CO)c1ccccc1)C2 (stereo not given in full)
[4]
  Potency: inactive
[5]
  Potency: inactive
[8]
  Potency: inactive

## C=CC(=O)OCCOCC(CC)(COCCOC(=O)C=C)COCCOC(=O)C=C
[7]
  Potency: 28.4 µM (active)
[2]
  Potency: 80.2 µM (active)
[3]
  Potency: inactive
[9]
  Potency: inactive
[6]
  Potency: inactive
[8]
  Potency: inactive

## NC(=O)C(=O)N/N=C/c1ccc([N+](=O)[O-])o1
[7]
  Potency: inactive
[2]
  Potency: inactive
[5]
  Potency: inactive
[8]
  Potency: inactive
